Results from PMC4336329 (PLoS ONE, 2015).
Hit rate of the full screen: of about 310,000 compounds, about 14,000 (4.5%) showed an effect of 50% or more. Effects have a minus sign here. The full list was thinned out, with strong results kept by preference.

Each compound was assayed against human ether-à-go-go-related gene (hERG) potassium channel (human, UniProt Q12809) (assay: primary screen, population patch clamp on CHO cells stably expressing hERG; higher = less effect of the substance).
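Also: peak tail current of the secondary pulse compared with the same well before compound.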

Chain of human ether-à-go-go-related gene (hERG) potassium channel (Q12809 whole entry, looked up): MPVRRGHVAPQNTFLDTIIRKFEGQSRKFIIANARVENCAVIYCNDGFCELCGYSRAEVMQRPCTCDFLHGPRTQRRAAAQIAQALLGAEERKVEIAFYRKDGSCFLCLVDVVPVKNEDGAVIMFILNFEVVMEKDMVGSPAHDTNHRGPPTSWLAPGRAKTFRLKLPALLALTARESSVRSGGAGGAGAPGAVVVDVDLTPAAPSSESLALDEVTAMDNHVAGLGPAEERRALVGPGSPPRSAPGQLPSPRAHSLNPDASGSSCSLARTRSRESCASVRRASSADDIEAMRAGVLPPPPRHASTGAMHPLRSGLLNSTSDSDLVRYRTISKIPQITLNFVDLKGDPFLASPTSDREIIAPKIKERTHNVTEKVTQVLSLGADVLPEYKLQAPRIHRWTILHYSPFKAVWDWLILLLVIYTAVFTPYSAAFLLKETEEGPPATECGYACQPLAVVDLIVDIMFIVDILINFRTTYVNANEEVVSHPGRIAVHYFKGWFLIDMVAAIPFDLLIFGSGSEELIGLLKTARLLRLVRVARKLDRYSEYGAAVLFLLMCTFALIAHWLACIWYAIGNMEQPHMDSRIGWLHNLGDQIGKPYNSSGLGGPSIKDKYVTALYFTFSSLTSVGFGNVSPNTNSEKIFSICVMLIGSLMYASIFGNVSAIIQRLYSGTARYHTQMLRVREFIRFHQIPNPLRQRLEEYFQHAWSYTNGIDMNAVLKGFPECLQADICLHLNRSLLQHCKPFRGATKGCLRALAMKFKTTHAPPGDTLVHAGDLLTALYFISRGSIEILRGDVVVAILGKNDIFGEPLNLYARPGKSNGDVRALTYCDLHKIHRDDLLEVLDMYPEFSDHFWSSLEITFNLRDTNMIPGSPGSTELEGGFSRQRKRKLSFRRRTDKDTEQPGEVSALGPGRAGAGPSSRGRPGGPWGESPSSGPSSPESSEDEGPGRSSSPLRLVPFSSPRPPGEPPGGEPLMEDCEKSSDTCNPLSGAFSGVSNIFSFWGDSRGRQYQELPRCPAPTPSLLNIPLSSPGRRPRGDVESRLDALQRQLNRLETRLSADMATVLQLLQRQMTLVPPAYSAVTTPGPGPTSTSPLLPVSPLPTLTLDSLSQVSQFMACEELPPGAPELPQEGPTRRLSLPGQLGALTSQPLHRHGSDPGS

SMILES	hERG current change (%, negative = inhibition) at 10uM [%]
O=C(c1ccc2nsnc2c1)N1CCN(c2ccc([N+](=O)[O-])cc2)CC1	-75.5
Cc1nc([N+](=O)[O-])c(NCCO)n1Cc1ccccc1	8.23
O=C1C(=Cc2ccco2)C(=O)c2ccccc21	8.17
COc1ccc2cc(CCNC(=O)c3cccc([N+](=O)[O-])c3)c(=O)[nH]c2c1	-79.2
Cc1ccc(S(=O)(=O)NCCC(c2ccc(F)cc2)c2ccco2)cc1 (centres unmarked)	10.8
CCCn1ncc(CN2CCC(n3nccc3NC(=O)c3ccccc3OC)CC2)c1C	-79.2
Cl.O=C(O)c1ccc(CNCc2ccc(F)cc2)cc1	16.4
Cc1oc(-c2ccccc2F)nc1CN1CCC(C(=O)NC2CCCc3ccccc32)CC1 (centres unmarked)	-63.9
Cc1cc(=O)[nH]c(SCCCOc2ccccc2Cl)n1	3.82
COc1ccc(NC(=O)C2CCN(C(=O)c3ccc(OC)cc3)CC2)cc1	-72.2
Cc1c2cnn(CC(=O)NCCCN3CCCCC3)c(=O)c2c(C)n1Cc1ccccc1	9.96
O=C(N/N=C1\C(=O)c2cccc3cccc1c23)c1ccc(O)cc1	8.35
COc1ccc(NS(=O)(=O)c2cccc3nsnc23)cc1Cl	11.2
CCn1c(SC)nnc1-c1nnc(SC)n1CC	-7.09
COC(=O)C1=C(C)N(Cc2cccnc2)C(=O)/C1=C\c1cccs1	-89
Cc1cccc(C)c1NC(=O)CSc1nnc(C)c(=O)[nH]1	15.1

SMILES	hERG current change (%, negative = inhibition) at 10uM [%]
COC(=O)COc1ccc(/C=C2/NC(=O)N(CC(=O)OC)C2=O)cc1	12.3
Clc1cccc(N2CCN(Cc3nc(-c4ccccc4)no3)CC2)c1	-12
Cc1cc(=O)oc2cc(OCC(=O)N3CCN(C(C)c4ccccc4)CC3)c(Cl)cc12 (centres unmarked)	-35.1
O=C(N/N=C/c1ccco1)c1cc(-c2cccc3ccccc23)n[nH]1	7.01
O=C(NCCCN1CCOCC1)/C(=C/c1cccnc1)NC(=O)c1ccccc1	-25
CCC(C)[C@H](NC(=O)N1CCn2c1nc1ccccc12)C(=O)NCCc1ccccc1 (some centres unmarked)	-2.42
CCC(=O)N1CCN(c2ccc(Cl)cc2NC(=O)c2cccc([N+](=O)[O-])c2)CC1	-49.2
Cc1cc(OCC(=O)N2CCOCC2)c(C(C)C)cc1Cl	-4.17
COc1ccc(-c2sc(Nc3ccccc3)n[n+]2-c2ccc(F)cc2)c(C)c1C.[Cl-]	-74.5
COc1ccc(CCNC(=O)COC(=O)COc2ccc(Cl)cc2)cc1OC	7.05
CCn1c(=O)c(C(=O)CN2CCN(Cc3ccc4c(c3)OCO4)CC2)c(N)n(Cc2ccccc2)c1=O	-72
O=C(Cn1c(CO)nc2ccccc21)Nc1ccccc1Cl	25.1
O=C(NC1CCCN(Cc2ccc(Cl)cc2)C1)c1ccccc1C(F)(F)F (centres unmarked)	-16.9
COc1cc2cc(C(=O)N3CCN(Cc4ccc5c(c4)OCO5)CC3)c(=O)oc2cc1OC	-0.572
CCOC(=O)C(NC(=O)Cc1ccccc1)(Nc1cc(C)on1)C(F)(F)F (centres unmarked)	3.97
CC1CCN(C(=S)Nc2ccc(F)cc2)CC1	3.1
